Results as given in PubChem BioAssay (NCI).
Compounds without any hit were thinned out: in the full panel of roughly 83,000, 20% have a hit.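 Results are percent growth after 48 hours of single-concentration exposure. 100 means growth as in untreated cells, lower positive values show inhibition; negative values down to -100 show cell death.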 Values without a mark were called inactive. Activity calls are given as the source filed them.

test system: NCI-H322M lung; test: NCI-60 one-dose screen, 48 h (100 = growth as untreated, 0 = no growth, -100 = all killed); details: 10 µM unless noted
Experimental: Growth inhibition of the NCI-H322M human Non-Small Cell Lung tumor cell line is measured as a screen for anti-cancer activity. Cells are grown in 96 well plates and exposed to the test compound for 48 hours. Compounds are tested at a single concentration, which is 10^-5 M for most compounds. The reported endpoint is percent growth (GI% or GIPRCNT), where numbers from 0 - 100% represent growth inhibition, and numbers from -100% - 0 represent cell death. For example, a value of 40 represents 60% growth inhibition. A value of 0 means no net growth occurred over the course of the experiment. A value of -40 indicates 40% of cells at the beginning of the experiment died by the end of the experiment. A value of -100 means all cells are dead at the end of the experiment.
NCI-60 Human Tumor Cell Lines Screen was performed using the standard one-dose NCI protocol, which is described in more detail at https://dtp.cancer.gov/discovery_development/nci-60/default.htm.
Compounds with GIPRCNT values below 10 were considered active. Activity score was based on GIPRCNT using the following formula: […]
Score is 0 for GIPRCNT values of 100 or above, 50 for GIPRCNT values of 0, and 100 for GIPRCNT values of -100.

Row | SMILES | growth
1 | CC(CNc1nc(Nc2ccc(Cl)c(Cl)c2)nc(C(Cl)(Cl)Cl)n1)N(C)C (stereo not given) | 27.6%
2 | CC(C)(C)CC(C)(C)c1ccc(OCCOCC[N+](C)(C)CC(=O)[O-])cc1 | 111%
3 | Cn1cc(-c2csc(-c3cn(CCN)c4ccc(Br)cc34)n2)c2cccnc21 | 75.3%
4 | NCCn1cc(-c2nc(-c3c[nH]c4ncccc34)cs2)c2ccccc21 | 74.6%
5 | C=C1C(=O)O[C@H]2[C@H]1CC/C(COC(=O)NCc1c[nH]c3ccccc13)=C\CC[C@@]1(C)O[C@@H]21 | 84.5%
6 | CC1(C)c2ccccc2C(=O)C1(Br)Cc1ccccc1 (stereo not given) | 95.5%
7 | Cn1cc(-c2nc(-c3c[nH]c4ncccc34)cs2)c2cc(Br)ccc21 | 76.4%
8 | COc1cc(-c2cc(-c3nc4ccccc4[nH]3)[nH]n2)cc(OC)c1OC | 39.5%
9 | COc1ccc(C2(Cl)c3ccccc3N(c3ccccc3)c3ccccc32)cc1 | 9.96% (active)
10 | Cn1nc(-c2ccccc2)c2c(-c3ccccc3)onc2c1=O | 55.4%
11 | CC(C)(C)n1cc(-c2ccnc(NCCCNS(=O)(=O)c3ccc(Cl)cc3)c2)c(-c2cccc(F)c2)n1 | 98.5%
12 | O=C(/C=C\c1ccc2c(c1)OCO2)/C=C/c1ccc2c(c1)OCO2 | 99.2%
13 | C=C(C)[C@@H]1CC[C@]2(C(=O)NNC(=O)c3cccnc3)CC[C@]3(C)[C@H](CC[C@@H]4[C@@]5(C)CCCNC(C)(C)[C@@H]5CC[C@]43C)[C@@H]12 | 101%
14 | C=C1C(=O)O[C@H]2[C@H]1CC/C(COC(=O)NCCc1c[nH]c3ccccc13)=C\CC[C@@]1(C)O[C@@H]21 | 83.2%
15 | COc1ccc(C2c3ccccc3NC(=O)N2C2CCN(C)CC2)c(OC)c1 (stereo not given) | 95.9%
16 | Fc1ccc(Nc2nc(Nc3ccc(-c4nc5ccccc5[nH]4)cc3)nc(N3CCCC3)n2)cc1 | 96%
17 | Cc1cccc(C)c1NC(=O)CSC(=S)N1CCN(CCOCCO)CC1 | 85.8%
18 | N=C(N)c1ccc(-c2ccc(-c3cc(F)cc(F)c3)o2)nc1 | 96.4%
19 | Nc1c2c(nc3ccc(Cl)cc13)CC(c1ccc(O)cc1)CC2=O (stereo not given) | 56.2%
20 | Cc1ccc(-c2nc3ccc(Cl)cc3c(=O)n2N2C(=O)CSC2c2ccccc2Cl)cc1 (stereo not given) | 86.7%

Row | SMILES | growth
21 | Cc1cccc(C)c1NCc1nc(-c2ccccc2)n[nH]1 | 95.4%
22 | Cn1cccc1/C=C1/SC(=S)N(CCc2ccc(O)cc2)C1=O | 87.3%
23 | Nc1c(C(=O)Nc2cccc(Cl)c2)sc2ncc(Cl)cc12 | 64.7%
24 | Nc1nc(Br)nc2c1ncn2C1CC(O)C(CO)O1 (stereo not given) | 83.6%
25 | O=S(=O)(NCCNc1cc(-c2cn(-c3ccccc3)nc2-c2cccc(O)c2)ccn1)c1ccc(C(F)(F)F)cc1 | 75.3%
26 | Cc1nn2c(-c3nc4cc(Cl)c(Cl)cc4[nH]3)c(-c3ccc(F)cc3)nc2s1 | -20% (active)
27 | C#Cc1cccc(NC(=O)C2CCCN(C(=O)CCl)C2)c1 (stereo not given) | 111% [8.25 µM]
28 | Cc1ccc(-c2ccc(Nc3ccccc3)nn2)cc1S(N)(=O)=O | 108%
29 | Clc1ccc(Cn2cc(-c3nc4ccc(Br)nc4n3Cc3ccc(Cl)cc3)c3cccnc32)cc1 | 81.1%
30 | Nc1c(C(=O)Nc2c(Cl)cccc2Cl)sc2nc3c(cc12)C(=O)CCC3 | 56.7%
31 | c1ccc2[nH]c(-c3cc(-c4ccc5c(c4)OCO5)n[nH]3)nc2c1 | 67.1%
32 | CC[C@]12C=CCN3CC[C@@]4(c5cc([C@H]6CCC(=O)N6)c(OC)cc5N(C)[C@H]4[C@@](O)(C(=O)OC)[C@@H]1OC(C)=O)[C@@H]32 | 99.8% [2.5 µM]
33 | CC(C)c1cc(C(=O)O)c(O)c(C(C)C)c1.CC(C)c1cc(C(=O)O)c(O)c(C(C)C)c1.[Mn] | 110%
34 | CCCCn1c(-c2ccc(O)cc2)cn2c3c(=O)[nH]c(=O)n(C)c3nc12 | 119%
35 | Cc1ccc(S(=O)(=O)Nc2ccc(-c3cc(-c4cccc(F)c4)c(C#N)c(=O)[nH]3)cc2)cc1 | 90%
36 | Oc1ccc(CCC2CCCC(CCc3ccc(OCCF)cc3)N2)cc1 (stereo not given) | 106%
37 | CCCCC/C(=C\c1ccccc1)C1OC(C)C(C)O1 (stereo not given) | 112%
38 | CCCCC[C@H]1C/C=C2/C(=O)C=C[C@@H]2C/C=C\CCCC(=O)O[C@@H](CCCCC)C/C=C2/C(=O)C=C[C@@H]2C/C=C\CCCC(=O)O1 | -85.7% (active)
39 | COc1cc(NC(C)CN(CC(C)C)C(C)C)c2ncccc2c1 (stereo not given) | 100%
40 | [B-][N+](CC)(CC)c1ccccc1 | 96.9%
